A selection: hits, their analogues and other compounds. The true share with any hit is near 11%.
HEK cytotox: Cytotoxic Profiling in HEK 293 Cell Line of Diverse Libraries Using Quantitative High-Throughput Screening. HEK 293 viability, ATP luminescence (CellTiter-Glo), 48-72 h. Potency, µM (highest dose often 115 µM), most hits filed as inhibitors. hit rate 6.6% among 94,000; further: nearly all actives have a fitted effect of over 60% in size
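Viability of HEK 293 cells, plated at 250 cells/well, was judged by cellular ATP after compound treatment for 48 or 72 hr. Luminescence was imaged 10 min after CellTiter-Glo addition at room temperature.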
NPR1 antag: Natriuretic polypeptide receptor (hNpr1) antagonism - Primary qHTS. Atrial natriuretic peptide receptor 1 (Homo sapiens), P16066. HEK293 hNpr1 GloSensor cGMP, ANP-stimulated luminescence. Potency, µM (highest dose often 46.3 µM), usual class: inhibitors. hit rate 1.6% among 76,000; calls by dose curve; further: nearly all actives have a fitted effect of over 60% in size
Target sequence (P16066 whole entry, looked up): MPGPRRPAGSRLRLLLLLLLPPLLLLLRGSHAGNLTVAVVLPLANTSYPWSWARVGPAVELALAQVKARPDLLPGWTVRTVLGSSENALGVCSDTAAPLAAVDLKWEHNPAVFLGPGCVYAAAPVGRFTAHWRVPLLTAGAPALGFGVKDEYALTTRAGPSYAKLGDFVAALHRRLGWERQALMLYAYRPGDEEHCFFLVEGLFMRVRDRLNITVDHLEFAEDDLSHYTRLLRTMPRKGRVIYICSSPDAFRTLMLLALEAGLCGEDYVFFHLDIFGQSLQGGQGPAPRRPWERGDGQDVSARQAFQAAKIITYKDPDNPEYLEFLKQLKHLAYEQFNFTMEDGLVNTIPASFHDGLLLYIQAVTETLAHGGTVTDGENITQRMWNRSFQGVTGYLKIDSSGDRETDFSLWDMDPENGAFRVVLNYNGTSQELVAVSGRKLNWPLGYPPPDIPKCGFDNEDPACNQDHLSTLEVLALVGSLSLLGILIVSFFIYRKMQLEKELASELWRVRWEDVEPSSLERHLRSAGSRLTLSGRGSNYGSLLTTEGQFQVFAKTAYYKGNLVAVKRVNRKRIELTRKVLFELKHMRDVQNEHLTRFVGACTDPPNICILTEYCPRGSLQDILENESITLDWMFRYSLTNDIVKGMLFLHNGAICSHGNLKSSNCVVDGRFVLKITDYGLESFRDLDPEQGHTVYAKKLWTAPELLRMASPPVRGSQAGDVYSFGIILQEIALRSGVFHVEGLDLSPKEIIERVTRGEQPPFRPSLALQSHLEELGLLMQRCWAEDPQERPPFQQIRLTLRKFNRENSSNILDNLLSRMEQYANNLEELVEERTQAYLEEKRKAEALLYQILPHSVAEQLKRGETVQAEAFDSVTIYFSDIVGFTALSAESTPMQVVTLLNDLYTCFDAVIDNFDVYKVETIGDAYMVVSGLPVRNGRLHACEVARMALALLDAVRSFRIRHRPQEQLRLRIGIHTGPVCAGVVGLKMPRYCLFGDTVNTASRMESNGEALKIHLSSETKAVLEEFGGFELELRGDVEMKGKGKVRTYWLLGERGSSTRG
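HEK293 cells stably expressing human Npr1 and cGMP GloSensor pGS-40F, loaded 2 h with 2% GloSensor reagent, given compound 30 min at room temperature. Luminescence read before and 20 min after 0.1 nM hNppA.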
NIH3T3 tox: Cytotoxic Profiling in NIH 3T3 Cell Line of Diverse Libraries Using Quantitative High-Throughput Screening; NIH 3T3 viability, CellTiter-Glo ATP luminescence, 48-72 h; Potency, µM (top dose mostly 96.7 µM), actives largely listed as inhibitors; hit rate 4.3% among 94,000; further: nearly all actives have a fitted effect of over 55% in size
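Luminescent ATP readout (CellTiter-Glo, 10 min RT) after 48 or 72 hr compound exposure of NIH 3T3 cells seeded at 400 cells/well in 1536-well format; quantitative HTS.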
FLuc inh: Firefly luciferase inhibition profiling of diverse chemical library using quantitative high-throughput screening | AID 1347043, 2019 | hit rate 2.5% among 76,000 | purified P. pyralis luciferase, luminescence, biochemical | Potency, µM (top dose mostly 115 µM), hits mostly inhibitors | Luciferin 4-monooxygenase (Photinus pyralis), P08659; further: nearly all actives have a fitted effect of over 65% in size
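Luminescence read by CCD imager after adding enzyme (10nM final) to wells holding compound, titrated in qHTS. Substrates 10uM each D-luciferin and ATP; buffer 50mM Tris acetate pH 7.5, 10mM Mg acetate, Tween-20, BSA.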
A number is an active result; - = inactive; ? = inconclusive; . = not tested or not shown. Unless noted, the call rests on the fitted dose curve; in most records, active means well fitted curve in the direction sought with a large enough effect; inconclusive means small, poorly fitted or top-dose-only effect, or another doubt; inactive means no such curve, though single readings can be large; an effect the other way counts as inactive or inconclusive.

SMILES	HEK cytotox	NPR1 antag	NIH3T3 tox	FLuc inh
CSc1cccc(NC(=O)NC[C@H]2C[C@@H]3CCN2C[C@@H]3CN(C)Cc2ccccc2)c1	28µM	-	22µM	-
CN(CCc1ccccn1)C[C@H]1CN2CC[C@H]1C[C@@H]2CNC(=O)c1ccc2c(c1)OCO2	-	-	-	-
CC[C@H]1CN2CC[C@H]1C[C@@H]2CNS(=O)(=O)c1cccs1	-	-	-	-
CC(C)CCN1CCC2(CC1)C(=O)Nc1ccccc12	-	.	-	.
C=CCNC(=O)NC[C@H]1C[C@@H]2CCN1C[C@@H]2c1cc(C(CC)CC)nc(-c2ccncc2)n1	?	-	?	-
COc1cc2c(cc1OC1CCCC1)NC(=O)C21CCN(Cc2cccnc2)CC1	100µM	-	?	-
Cc1nc(-c2cccs2)cc([C@H]2CN3CC[C@H]2C[C@@H]3CO)n1	-	-	16µM	-
Cn1cccc1CN1CCCC2(CC(c3cccnc3)=NO2)C1 (stereo not given)	-	.	-	.
CCn1cc(S(=O)(=O)N2[C@H]3CC[C@@H]2c2cnc(-c4ccccc4)nc2C3)cn1	?	-	-	-
C#C[C@H]1CN2CC[C@H]1C[C@@H]2CNC(=O)Nc1ccc(C(C)=O)cc1	?	-	?	-
Cc1nc(-c2ccc(C(F)(F)F)cc2)cc([C@H]2CN3CC[C@H]2C[C@@H]3CNC(=O)N2CCOCC2)n1	?	-	?	-
Cn1nc(-c2ccc(F)cc2)cc1[C@H]1CN2CC[C@H]1C[C@@H]2CNC(=O)COc1ccccc1	?	-	?	-
CC(C)(C)CN1CC2ON=C(C(=O)O)C2C1 (stereo not given)	-	.	-	.
Cn1nc(-c2cccs2)cc1[C@H]1CN2CC[C@H]1C[C@@H]2CNS(=O)(=O)c1ccccc1	-	-	?	-
C=C[C@H]1CN2CC[C@H]1C[C@@H]2CNC(=O)Nc1ccc(Br)cc1	56µM	-	?	-
COc1cc2c(cc1OC1CCCC1)NC(=O)C21CCN(Cc2nccs2)CC1	100µM	-	?	-
COc1ccccc1-c1cc([C@H]2CN3CC[C@H]2C[C@@H]3COC(=O)Nc2ccccc2)nc(C)n1	?	-	?	-
Cc1nc(-c2ccc(F)cc2)cc([C@H]2CN3CC[C@H]2C[C@@H]3CNC(=O)c2ccco2)n1	?	-	100µM	-
OC[C@@H]1[C@H]2CN(Cc3ccoc3)CCN2C[C@H]1c1ccccc1	?	.	-	.
COc1cc2c(cc1OCC1CC1)NC(=O)C21CCN(c2ccnc(C)n2)CC1	79µM	-	?	-
C#C[C@H]1CN2CC[C@H]1C[C@@H]2CNC(=O)Nc1ccc(Oc2ccccc2)cc1	40µM	-	40µM	-
COc1ccccc1-c1cc([C@H]2CN3CC[C@H]2C[C@@H]3COC(=O)NC(C)C)nc(C)n1	?	-	45µM	-
COc1ccccc1-c1cc([C@H]2CN3CC[C@H]2C[C@@H]3CNC(=O)CCC(=O)O)nc(C)n1	-	-	-	-
CCN1CCCN(C(=O)COc2ccccc2)CC12CCOCC2	-	.	-	.
Cc1nc(-c2ccccc2)cc([C@H]2CN3CC[C@H]2C[C@@H]3CNC(=O)N2CCOCC2)n1	?	-	89µM	-
SMILES	HEK cytotox	NPR1 antag	NIH3T3 tox	FLuc inh
COc1ccc(CNC[C@H]2C[C@@H]3CCN2C[C@@H]3c2cc(-c3ccc(F)cc3)nn2C)cc1	45µM	-	89µM	-
CCN(CC)C[C@H]1CN2CC[C@H]1C[C@@H]2CNC(=O)Nc1cccc(SC)c1	50µM	-	40µM	-
Cc1nc(-c2ccco2)cc([C@H]2CN3CC[C@H]2C[C@@H]3CNS(=O)(=O)c2cccs2)n1	?	-	?	-
CN1CCC(N2C[C@@H]3OCC(=O)N[C@@H]3C2)CC1	-	-	-	-
Cn1nc(-c2ccc(F)cc2)cc1[C@H]1CN2CC[C@H]1C[C@@H]2CNC(=O)NCc1ccccc1	25µM	-	?	-
CCCNC(=O)OC[C@H]1C[C@@H]2CCN1C[C@@H]2c1cc(-c2ccccc2OC)nc(C)n1	?	-	63µM	-
COc1cccc(N2CC3CCC(C2)N3CC(F)(F)F)n1	-	.	-	.
COc1cc2c(cc1OCC1CC1)NC(=O)C21CCN(c2cc(NC3CC3)ncn2)CC1	89µM	-	25µM	-
Cc1nc(-c2cccs2)cc([C@H]2CN3CC[C@H]2C[C@@H]3CNC(=O)C(C)(C)C)n1	?	-	?	-
Cc1nc(-c2ccc(F)cc2)cc([C@H]2CN3CC[C@H]2C[C@@H]3CNC(=O)NCc2ccccc2)n1	?	-	?	-
O=C(COc1ccc(F)cc1)N1[C@H]2CC[C@@H]1c1cnc(-c3ccccc3)nc1C2	?	.	-	.
Cc1cccc(CN2C[C@@H]3C[C@H]2C(=O)N(C)c2ccccc2O3)n1	-	-	-	-
COc1cc2c(cc1OC1CCCC1)NC(=O)C21CCN(Cc2ccccc2O)CC1	40µM	-	22µM	-
Cc1nc(-c2ccco2)cc([C@H]2CN3CC[C@H]2C[C@@H]3CNCC2CCCCC2)n1	112µM	-	89µM	-
O=c1ccc(-c2ccccc2)c2n1C[C@H]1C[C@@H]2CN(S(=O)(=O)c2cccs2)C1	-	-	?	-
C=C[C@H]1CN2CC[C@H]1C[C@@H]2CNC(=O)Nc1ccc(Oc2ccccc2)cc1	100µM	-	?	-
O=C1Nc2ccccc2C12CCN(Cc1ccc(F)cc1)CC2	?	.	-	.
CSc1cccc(NC(=O)NC[C@H]2C[C@@H]3CCN2C[C@@H]3CN(C)c2ccccc2)c1	25µM	-	32µM	?
C=C[C@H]1CN2CC[C@H]1C[C@@H]2CNC(=O)c1cc(OC)c(OC)c(OC)c1	?	-	45µM	-
CC(C)NC(=O)NC[C@H]1C[C@@H]2CCN1C[C@@H]2c1cc(C2CCCC2)nn1C	-	-	?	-
COc1ccccc1-c1cc([C@H]2CN3CC[C@H]2C[C@@H]3COC(=O)NC2CCCCC2)nc(C)n1	11µM	-	?	-
O=C(NC[C@H]1C[C@@H]2CCN1C[C@@H]2CN1CCN(c2ccc(F)cc2)CC1)Nc1ccsc1	79µM	-	?	-
Cc1nc(-c2ccc(C(F)(F)F)cc2)cc([C@H]2CN3CC[C@H]2C[C@@H]3CNC(=O)C(C)(C)C)n1	40µM	-	20µM	-
O=C(Cc1cccc(Cl)c1)N1[C@H]2CC[C@@H]1c1cnc(-c3ccccc3)nc1C2	?	-	?	-
C=C[C@H]1CN2CC[C@H]1C[C@@H]2CNC(=O)Nc1ccc(OC(F)(F)F)cc1	-	-	?	-
Cc1nc(-c2ccccc2Br)cc([C@H]2CN3CC[C@H]2C[C@@H]3CNS(=O)(=O)c2cccs2)n1	79µM	-	79µM	-
